Measurements from PubChem BioAssay (EPA / NIEHS).
Several values for one entry are separate records, joined by “and”; a condition that tells them apart may be missing. Equal entries are not always repeated. Inconclusive results are not listed. Activity calls are given as the source filed them. How the source made its calls, unless noted: active means hit-call score of the fitted dose curve at least 0.9, where 1 is the maximum; inactive means score below 0.9.

Key:
[1] = target: Paired box protein Pax-6 (Homo sapiens) (UniProt P26367); assay: ATG_Pax6_CIS: Attagene CIS-FACTORIAL HepG2 Assay for human Paired Box 6 (PAX6) (AID 2282956); settings: HepG2 CIS-FACTORIAL PAX6 reporter transcription, RNA readout; actives raise or lower the signal
In short: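 Multiplexed cis-reporter HepG2 system; 24 h treatment; reporter mRNA read by RT-PCR/CE fluorescence; bidirectional fit vs DMSO.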

[2] = ATG_PXRE_CIS: Attagene CIS-FACTORIAL HepG2 Assay for human Pregnane X Receptor Element (PXRE) (AID 2282957); settings: HepG2 Attagene CIS-FACTORIAL PXRE reporter, mRNA; actives raise or lower the signal
In short: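 Multiplexed cis-reporter assay in transiently transfected human HepG2 cells; 24 h chemical exposure. Reporter transcripts quantified by RT-PCR with fluorescent labeling and capillary electrophoresis.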

[3] = ATG_RORE_CIS: Attagene CIS-FACTORIAL HepG2 Assay for human RAR-related Orphan Receptor Element (RORE) (AID 2282959); settings: HepG2 Attagene cis-factorial RORE reporter, mRNA; actives raise or lower the signal
In short: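 Fluorescence intensity of reporter-specific cDNA fragments, separated by capillary electrophoresis, gives the signal. Source: HepG2 liver cells transiently transfected with cis-element reporters and exposed 24 h; DMSO-normalized bidirectional fit.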

[4] = ATG_Sox_CIS: Attagene CIS-FACTORIAL HepG2 Assay for human SRY-box transcription factor (SOX) (AID 2282960); settings: HepG2 Attagene cis-factorial SOX reporter, mRNA; actives raise or lower the signal
In short: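 After 24 h of chemical treatment, transfected HepG2 reporter cells are lysed for total RNA. Transcript levels come from RT-PCR with labelled primer extension and capillary electrophoresis, analysed bidirectionally versus DMSO.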

[5] = target: Transcription factor Sp1 (Homo sapiens) (UniProt P08047); assay: ATG_Sp1_CIS: Attagene CIS-FACTORIAL HepG2 Assay for human Specificity Protein 1 (Sp1) (AID 2282961); settings: HepG2 Sp1 cis-reporter transcription, actives raise or lower the signal
In short: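 Sp1-driven reporter mRNA, read as capillary electrophoresis fluorescence after RT-PCR, in transiently transfected HepG2 cells dosed for 24 h; signal change in either direction relative to DMSO.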

[6] = ATG_SREBP_CIS: Attagene CIS-FACTORIAL HepG2 Assay for human Sterol Regulatory Element Binding (SREBP) (AID 2282962); settings: HepG2 Attagene cis-factorial SREBP reporter, mRNA; actives raise or lower the signal
In short: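 mRNA induction of transfected cis-promoter reporters in HepG2 cells, 24 h post-dose. Detection: RT-PCR with 6-FAM-labelled products, HpaI digest, capillary electrophoresis. DMSO served as negative control and baseline.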

[7] = target: Signal transducer and activator of transcription 3 (Homo sapiens) (UniProt P40763); assay: ATG_STAT3_CIS: Attagene CIS-FACTORIAL HepG2 Assay for human Signal Transducer and Activator of Transcription 3 (STAT3) (AID 2282963); settings: HepG2, Attagene cis-factorial STAT3 reporter transcription; actives raise or lower the signal
In short: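 HepG2 cells transiently transfected with cis-element-driven multiple reporter transcription units; after 24 h chemical exposure, reporter mRNA measured by RT-PCR, 6-FAM primer-extension labelling, HpaI digestion and capillary electrophoresis. Bidirectional fitting versus DMSO baseline.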

[8] = ATG_TA_CIS: Attagene CIS-FACTORIAL HepG2 Assay for human TA Basal Promoter (AID 2282964); settings: HepG2 Attagene CIS-factorial TA basal promoter reporter; actives raise or lower the signal
In short: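 Transient MRTU transfection of HepG2 preceded 24 h compound exposure. Reporter mRNA levels were then read by RT-PCR with capillary electrophoresis, and this background-control endpoint was fitted bidirectionally to DMSO.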

[9] = ATG_TCF_b_cat_CIS: Attagene CIS-FACTORIAL HepG2 Assay for human T-Cell-Factor with beta-catenin (TCF/b-cat) (AID 2282965); settings: HepG2 TCF/beta-catenin cis-reporter transcription, actives raise or lower the signal
In short: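 HepG2 cells transiently transfected with multiple cis-promoter-regulated reporter transcription units, so endogenous transcription factor activity is measured. Reporter mRNA read 24 hours after dosing by RT-PCR, fluorescent labelling and capillary electrophoresis; bidirectional fitting against DMSO.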

[10] = ATG_TAL_CIS: Attagene CIS-FACTORIAL HepG2 Assay for human TAL Basal Promoter (AID 2282966); settings: HepG2 Attagene cis-factorial TAL promoter reporter; actives raise or lower the signal;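 further: background control endpoint measuring basal TAL promoter reporter mRNA not a specific factor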
In short: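 Steps: transfect HepG2 with multiple reporter transcription units; dose 24 h; isolate RNA, reverse-transcribe, PCR-amplify, label with 6-FAM, digest with HpaI; resolve by capillary electrophoresis. Bidirectional fitting against DMSO baseline.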

[11] = ATG_TGFb_CIS: Attagene CIS-FACTORIAL HepG2 Assay for human Transforming Growth Factor (TGF) (AID 2282967); settings: HepG2 Attagene CIS TGFb reporter, mRNA transcription; actives raise or lower the signal
In short: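 After a 24-hour incubation with compound, transfected HepG2 cells were lysed for RNA; reporter cDNA was amplified, fluorescently end-labeled and separated by CE. DMSO served as baseline for bidirectional fits.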

[12] = ATG_VDRE_CIS: Attagene CIS-FACTORIAL HepG2 Assay for human Vitamin D Receptor Element (VDRE) (AID 2282968); settings: HepG2 VDRE cis-reporter transcription, actives raise or lower the signal
In short: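 HepG2 cells transiently transfected with cis-element reporter units, dosed 24 h; reporter mRNA measured by RT-PCR, 6-FAM labeling, HpaI digestion and capillary electrophoresis. Activity fitted bidirectionally against DMSO baseline.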

[13] = target: Steroid hormone receptor ERR1 (Homo sapiens) (UniProt P11474); assay: ATG_ERRa_TRANS: Attagene TRANS-FACTORIAL HepG2 Assay for human Estrogen-Related Receptor alpha (ERRa) (AID 2282971; active means hit-call score of the fitted dose curve at least 0.9, where 1 is the maximum); settings: HepG2 Attagene TRANS reporter, ERRa transactivation
In short: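 Signal gain relative to DMSO for an ERRa-Gal4 chimeric receptor, read as reporter mRNA by RT-PCR/capillary electrophoresis. Human HepG2 liver cells, transient multiplex reporter transfection, 24 h chemical exposure.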

[14] = target: X-box-binding protein 1 (Homo sapiens) (UniProt P17861); assay: ATG_Xbp1_CIS: Attagene CIS-FACTORIAL HepG2 Assay for human X-box Binding Protein 1 (XBP1) (AID 2282972); settings: HepG2 XBP1 cis-element reporter, Attagene multiplex; actives raise or lower the signal
In short: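 Fluorescence-labelled cDNA fragments from reporter transcripts, separated by capillary electrophoresis, give the signal. Source: HepG2 cells transfected with promoter-driven reporter units, harvested 24 h post-dose. DMSO served as reference for bidirectional curve fitting.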

[15] = ATG_GAL4_TRANS: Attagene TRANS-FACTORIAL HepG2 Assay for GAL4 (Internal Marker) (AID 2282976; active means hit-call score of the fitted dose curve at least 0.9, where 1 is the maximum); settings: HepG2 Attagene TRANS GAL4 internal marker reporter
In short: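 Liver HepG2 line bearing multiplexed GAL4-UAS reporter constructs; 24 h chemical treatment. Transcripts were quantified as fluorescent fragments on capillary electrophoresis after RT-PCR and HpaI cut, with activity fitted upward from DMSO.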

[16] = target: Estrogen-related receptor gamma (Homo sapiens) (UniProt P62508); assay: ATG_ERRg_TRANS: Attagene TRANS-FACTORIAL HepG2 Assay for human Estrogen-Related Receptor gamma (ERRg) (AID 2282977; active means hit-call score of the fitted dose curve at least 0.9, where 1 is the maximum;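 further: hits increase reporter signal over DMSO so potencies reflect activators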); settings: HepG2 Attagene TRANS reporter, ERRg transactivation
In short: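 Transient HepG2 transfectants, 24 h compound exposure, GAL4-UAS reporter mRNA by RT-PCR/6-FAM labelling/capillary electrophoresis; positive direction vs DMSO.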

[17] = ATG_PPRE_CIS: Attagene CIS-FACTORIAL HepG2 Assay for human Peroxisome Proliferator-activated Response Element (PPRE) (AID 2282958); settings: HepG2 PPRE cis-element reporter, Attagene transcription factor profiling; actives raise or lower the signal
In short: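 Multiplexed reporter transcription units under cis-regulatory promoters were transfected into HepG2 cells to capture endogenous factor activity. A 24 h incubation preceded RNA isolation and fluorescent RT-PCR fragment analysis.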

[18] = target: Estrogen receptor (Homo sapiens) (UniProt P03372); assay: ATG_ERa_TRANS: Attagene TRANS-FACTORIAL HepG2 Assay for human Estrogen Receptor alpha (ERa) (AID 2282970; active means hit-call score of the fitted dose curve at least 0.9, where 1 is the maximum); settings: HepG2 Attagene TRANS ERa GAL4 reporter, mRNA
In short: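 Multiplexed cell-based reporter format in HepG2: chimeric ERa-Gal4 protein drives GAL4-UAS reporter transcription. Fluorescent reporter mRNA quantified by capillary electrophoresis 24 hours after dosing; endpoint fitted as signal gain against DMSO.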

Measured: AC50

Chain of Signal transducer and activator of transcription 3 (Homo sapiens) (P40763 whole entry, looked up): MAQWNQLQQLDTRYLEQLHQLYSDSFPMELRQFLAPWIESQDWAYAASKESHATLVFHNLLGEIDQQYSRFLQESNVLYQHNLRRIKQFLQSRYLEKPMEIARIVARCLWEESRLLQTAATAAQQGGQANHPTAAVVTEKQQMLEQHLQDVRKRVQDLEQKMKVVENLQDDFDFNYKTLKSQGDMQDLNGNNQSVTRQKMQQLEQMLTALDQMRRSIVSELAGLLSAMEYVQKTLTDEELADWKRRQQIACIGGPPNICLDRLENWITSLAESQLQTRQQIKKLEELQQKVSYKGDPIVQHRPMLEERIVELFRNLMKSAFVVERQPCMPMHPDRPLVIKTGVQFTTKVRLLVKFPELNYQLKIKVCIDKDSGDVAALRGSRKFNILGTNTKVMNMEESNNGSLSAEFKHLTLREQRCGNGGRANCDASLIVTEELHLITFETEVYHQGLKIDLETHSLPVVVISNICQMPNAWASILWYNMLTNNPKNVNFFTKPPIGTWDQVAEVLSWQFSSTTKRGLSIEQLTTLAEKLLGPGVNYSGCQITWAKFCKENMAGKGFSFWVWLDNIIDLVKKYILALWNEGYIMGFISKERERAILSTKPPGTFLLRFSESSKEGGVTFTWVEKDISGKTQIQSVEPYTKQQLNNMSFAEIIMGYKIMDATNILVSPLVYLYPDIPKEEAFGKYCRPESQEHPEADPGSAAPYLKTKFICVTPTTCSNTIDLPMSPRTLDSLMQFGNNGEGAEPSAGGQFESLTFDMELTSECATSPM
Chain of Transcription factor Sp1 (Homo sapiens) (P08047 whole entry, looked up): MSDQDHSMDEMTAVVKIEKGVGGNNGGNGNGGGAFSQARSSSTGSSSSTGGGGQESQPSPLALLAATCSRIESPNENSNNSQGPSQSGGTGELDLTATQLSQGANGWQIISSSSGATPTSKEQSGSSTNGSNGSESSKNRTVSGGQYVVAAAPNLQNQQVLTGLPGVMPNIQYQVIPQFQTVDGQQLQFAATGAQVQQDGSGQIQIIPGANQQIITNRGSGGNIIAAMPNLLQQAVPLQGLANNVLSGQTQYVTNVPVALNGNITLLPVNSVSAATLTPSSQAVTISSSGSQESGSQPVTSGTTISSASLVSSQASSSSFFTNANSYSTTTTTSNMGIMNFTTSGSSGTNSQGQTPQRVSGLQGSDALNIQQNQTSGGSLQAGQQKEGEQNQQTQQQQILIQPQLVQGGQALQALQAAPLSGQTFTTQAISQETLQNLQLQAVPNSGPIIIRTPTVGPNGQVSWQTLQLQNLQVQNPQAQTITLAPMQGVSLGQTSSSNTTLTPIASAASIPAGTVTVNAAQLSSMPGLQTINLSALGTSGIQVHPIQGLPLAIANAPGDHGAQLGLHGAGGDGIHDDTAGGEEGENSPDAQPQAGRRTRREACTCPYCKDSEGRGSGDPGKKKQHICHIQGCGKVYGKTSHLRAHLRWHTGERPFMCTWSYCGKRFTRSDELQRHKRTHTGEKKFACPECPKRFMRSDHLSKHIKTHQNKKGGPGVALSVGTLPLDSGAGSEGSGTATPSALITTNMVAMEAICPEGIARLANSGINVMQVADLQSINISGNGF
Chain of Paired box protein Pax-6 (Homo sapiens) (P26367 whole entry, looked up): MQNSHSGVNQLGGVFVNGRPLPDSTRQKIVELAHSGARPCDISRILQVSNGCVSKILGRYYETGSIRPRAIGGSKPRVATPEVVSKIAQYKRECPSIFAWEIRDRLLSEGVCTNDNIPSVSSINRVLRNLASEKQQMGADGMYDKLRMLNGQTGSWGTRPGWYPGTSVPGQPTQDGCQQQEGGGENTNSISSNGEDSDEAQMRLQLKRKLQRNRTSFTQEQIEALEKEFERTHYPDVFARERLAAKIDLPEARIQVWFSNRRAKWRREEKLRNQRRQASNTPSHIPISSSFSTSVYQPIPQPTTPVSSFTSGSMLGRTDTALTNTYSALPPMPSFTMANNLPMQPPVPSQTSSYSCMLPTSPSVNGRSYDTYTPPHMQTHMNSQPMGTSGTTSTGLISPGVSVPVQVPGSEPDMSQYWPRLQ
Chain of Estrogen-related receptor gamma (Homo sapiens) (P62508 whole entry, looked up, the tested form may be a part): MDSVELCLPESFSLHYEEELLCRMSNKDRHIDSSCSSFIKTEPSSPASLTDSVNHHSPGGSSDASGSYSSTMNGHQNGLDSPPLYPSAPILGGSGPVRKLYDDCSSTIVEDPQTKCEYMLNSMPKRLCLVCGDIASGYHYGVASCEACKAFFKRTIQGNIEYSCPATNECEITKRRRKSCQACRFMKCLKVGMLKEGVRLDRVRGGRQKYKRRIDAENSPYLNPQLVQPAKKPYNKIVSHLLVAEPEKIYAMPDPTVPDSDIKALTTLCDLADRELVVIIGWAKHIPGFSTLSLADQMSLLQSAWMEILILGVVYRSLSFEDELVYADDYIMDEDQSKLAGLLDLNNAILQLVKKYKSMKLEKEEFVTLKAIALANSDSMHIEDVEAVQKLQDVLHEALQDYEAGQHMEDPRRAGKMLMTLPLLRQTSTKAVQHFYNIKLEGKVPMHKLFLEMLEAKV
Chain of Steroid hormone receptor ERR1 (Homo sapiens) (P11474 whole entry, looked up, the tested form may be a part): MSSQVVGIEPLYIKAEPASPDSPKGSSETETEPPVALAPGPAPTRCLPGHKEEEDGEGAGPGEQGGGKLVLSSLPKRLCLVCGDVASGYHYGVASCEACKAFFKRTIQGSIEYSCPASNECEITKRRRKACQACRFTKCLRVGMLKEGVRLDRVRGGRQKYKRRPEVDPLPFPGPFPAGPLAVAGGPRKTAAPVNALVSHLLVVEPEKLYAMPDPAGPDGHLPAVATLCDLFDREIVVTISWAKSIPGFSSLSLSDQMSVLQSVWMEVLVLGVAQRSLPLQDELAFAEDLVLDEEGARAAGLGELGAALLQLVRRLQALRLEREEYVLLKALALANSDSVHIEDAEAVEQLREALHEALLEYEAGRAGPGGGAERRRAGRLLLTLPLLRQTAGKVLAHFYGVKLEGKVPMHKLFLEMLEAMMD
Chain of X-box-binding protein 1 (Homo sapiens) (P17861 whole entry, looked up, the tested form may be a part): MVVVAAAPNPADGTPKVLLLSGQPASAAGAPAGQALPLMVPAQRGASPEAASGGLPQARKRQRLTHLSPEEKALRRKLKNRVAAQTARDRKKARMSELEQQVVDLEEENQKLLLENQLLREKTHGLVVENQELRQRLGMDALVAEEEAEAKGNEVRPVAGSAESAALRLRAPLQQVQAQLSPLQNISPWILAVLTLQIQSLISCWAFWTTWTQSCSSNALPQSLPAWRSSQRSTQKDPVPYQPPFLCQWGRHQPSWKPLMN
Chain of Estrogen receptor (Homo sapiens) (P03372 whole entry, looked up, the tested form may be a part): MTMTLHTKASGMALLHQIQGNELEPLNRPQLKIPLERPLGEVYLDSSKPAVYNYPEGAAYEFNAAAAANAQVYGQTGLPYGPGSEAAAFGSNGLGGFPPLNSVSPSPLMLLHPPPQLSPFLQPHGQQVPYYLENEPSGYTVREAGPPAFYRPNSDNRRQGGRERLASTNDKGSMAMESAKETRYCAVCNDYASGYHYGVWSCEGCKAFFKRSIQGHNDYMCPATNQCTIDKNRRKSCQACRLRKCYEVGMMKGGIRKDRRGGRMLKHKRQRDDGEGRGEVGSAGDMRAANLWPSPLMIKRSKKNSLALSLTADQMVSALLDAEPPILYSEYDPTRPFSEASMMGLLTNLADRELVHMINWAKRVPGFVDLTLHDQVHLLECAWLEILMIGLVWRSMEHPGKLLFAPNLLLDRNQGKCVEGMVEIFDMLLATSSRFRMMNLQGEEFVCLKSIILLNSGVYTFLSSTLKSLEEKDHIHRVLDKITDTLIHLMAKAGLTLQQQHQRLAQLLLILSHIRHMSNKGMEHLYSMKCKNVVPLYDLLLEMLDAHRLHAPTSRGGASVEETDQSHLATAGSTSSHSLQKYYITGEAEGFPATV

CC1(C)NC(=O)N(c2ccc([N+](=O)[O-])c(C(F)(F)F)c2)C1=O
active: [2] 27.5 µM and 6.9 µM and 27.3 µM
not listed: [17] | [18]
inactive: all other assays above

O=CCCCC=O
not listed: [9]
inactive: all other assays above
